PubChem BioAssay (EPA / NIEHS)
Where a structure was tested more than once in an assay, its records may differ in their call. Calls of active or inactive are those of the source. The calls were made as follows: active = hit-call score of the fitted dose curve at least 0.9, where 1 is the maximum; inactive = score below 0.9.

Columns and labels:
[1] = read-out: Epidermal growth factor receptor (EGFR), EGFR (gene 1956); experiment: BSK_BE3C_EGFR: BioMAP Diversity Plus: BE3C Assay for Epidermal growth factor receptor (EGFR) Biomarker Activity (AID 2284281); conditions: primary human bronchial epithelial cells
Summary of the method: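 Human primary bronchial epithelial cells (BE3C system) dosed with chemicals; EGFR measured by ELISA at 24 h, fitted in the positive direction relative to DMSO. Cytotoxicity tracked in parallel cultures by SRB total-protein staining.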

KRT18 (gene 3875) = experiment: BSK_BE3C_Keratin818: BioMAP Diversity Plus: BE3C Assay for Keratin 818 Biomarker Activity (AID 2284282); conditions: primary human bronchial epithelial cells
Summary of the method: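 BE3C: human bronchial epithelial primary cells, 24 h exposure, Keratin 8/18 ELISA; DMSO = negative control/baseline; cytotoxicity by parallel SRB stain (0.1% SRB after 10% TCA fixation, 560 nm).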

[2] = read-out: Matrix Metallopeptidase 9 (MMP9), MMP9 (gene 4318); experiment: BSK_BE3C_MMP9: BioMAP Diversity Plus: BE3C Assay for Matrix Metallopeptidase 9 (MMP9) Biomarker Activity (AID 2284283); conditions: primary human bronchial epithelial cells
Summary of the method: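 Human primary bronchial epithelial cells exposed 24 h to compound. MMP9 quantified by ELISA. SRB total-protein staining of parallel cultures assesses cytotoxicity. Positive-direction fit relative to DMSO.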

[3] = read-out: Plasminogen activator inhibitor-1 (PAI1), SERPINE1 (gene 5054); experiment: BSK_CASM3C_PAI1: BioMAP Diversity Plus: CASM3C Assay for Plasminogen activator inhibitor-1 (PAI1) Biomarker Activity (AID 2284284); conditions: primary human coronary artery smooth muscle cells;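 also: PAI-1 protein level measured by ELISA 24 h after dosing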
[4] = read-out: Monocyte Chemoattractant Protein-1 (MCP1), CCL2 (gene 6347); experiment: BSK_hDFCGF_MCP1: BioMAP Diversity Plus: hDFCGF Assay for Monocyte Chemoattractant Protein-1 (MCP1) Biomarker Activity (AID 2284285); conditions: primary human foreskin fibroblasts
Summary of the method: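 Human foreskin fibroblasts (hDFCGF system) were exposed to compound and secreted MCP-1 was measured by ELISA after 24 hours. Activity was fitted relative to DMSO. Cytotoxicity was checked by SRB total-protein staining in parallel cultures.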

[5] = read-out: Vascular cell adhesion molecule 1 (VCAM1), VCAM1 (gene 7412); experiment: BSK_IMphg_VCAM1: BioMAP Diversity Plus: IMphg Assay for Vascular cell adhesion molecule 1 (VCAM1) Biomarker Activity (AID 2284286); conditions: primary human endothelial cells with macrophages
Summary of the method: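 Human venular endothelial cells co-cultured with macrophages; VCAM-1 quantified by ELISA 24 h after dosing, fitted in the positive direction against DMSO. Cytotoxicity was checked in parallel cultures by SRB total-protein staining (0.1% SRB after 10% TCA fixation, 560 nm).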

[6] = read-out: Intercellular Adhesion Molecule 1 (ICAM1), ICAM1 (gene 3383); experiment: BSK_hDFCGF_ICAM1: BioMAP Diversity Plus: hDFCGF Assay for Intercellular Adhesion Molecule 1 (ICAM1) Biomarker Activity (AID 2284287); conditions: primary human foreskin fibroblasts
Summary of the method: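 Primary human foreskin fibroblasts (hDFCGF system) dosed with chemical; ICAM-1 quantified by ELISA at 24 h relative to DMSO. Parallel SRB total-protein staining to assess overt cytotoxicity.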

CD40, CD40 (gene 958) = experiment: BSK_IMphg_CD40: BioMAP Diversity Plus: IMphg Assay for CD40 Biomarker Activity (AID 2284288); conditions: primary human endothelial cells with macrophages
Summary of the method: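 Venular endothelial cells co-cultured with macrophages (human primary), CD40 measured by ELISA 24 h after dosing. Positive-direction fit vs DMSO baseline; cytotoxicity tracked by SRB total-protein staining in parallel cultures.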

[7] = read-out: TIMP metallopeptidase inhibitor 2 (TIMP2), TIMP2 (gene 7077); experiment: BSK_hDFCGF_TIMP2: BioMAP Diversity Plus: hDFCGF Assay for TIMP metallopeptidase inhibitor 2 (TIMP2) Biomarker Activity (AID 2284289); conditions: primary human foreskin fibroblasts
Summary of the method: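 Primary human foreskin fibroblasts in the hDFCGF system, dosed for 24 h; TIMP-2 level measured by ELISA, fitted in the positive direction against DMSO; cytotoxicity checked in parallel by sulforhodamine B total protein staining.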

[8] = read-out: Interleukin-1 alpha (IL1a), IL1A (gene 3552); experiment: BSK_IMphg_IL1a: BioMAP Diversity Plus: IMphg Assay for Interleukin-1 alpha (IL1a) Biomarker Activity (AID 2284290); conditions: primary human endothelial cells with macrophages
Summary of the method: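 Human venular endothelial cells co-cultured with macrophages, IMphg system. IL-1α is measured by ELISA 24 h after dosing and fitted in the positive direction against DMSO. Cytotoxicity is assessed by SRB staining of parallel cultures.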

[9] = BSK_IMphg_SRB: Viability Assessment in the BioMAP Diversity Plus: IMphg Assay (AID 2284292); conditions: primary human endothelial cells with macrophages;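 also: measured one day after compound addition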
Summary of the method: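 Human venular endothelial cells with macrophages, 24 h after chemical dosing; total protein by 0.1% SRB staining after 10% TCA fixation, read at 560 nm. Positive-direction fitting versus DMSO baseline.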

[10] = read-out: Macrophage colony-stimulating factor (MCSF), CSF1 (gene 1435); experiment: BSK_IMphg_MCSF: BioMAP Diversity Plus: IMphg Assay for Macrophage colony-stimulating factor (MCSF) Biomarker Activity (AID 2284293); conditions: primary human endothelial cells with macrophages
Summary of the method: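 Co-culture of human venular endothelial cells and macrophages, 24 hours of chemical exposure. M-CSF quantified by ELISA, with parallel SRB total-protein staining for cytotoxicity; activity fitted relative to DMSO.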

[11] = read-out: Interleukin-10 (IL10), IL10 (gene 3586); experiment: BSK_IMphg_IL10: BioMAP Diversity Plus: IMphg Assay for Interleukin-10 (IL10) Biomarker Activity (AID 2284294); conditions: primary human endothelial cells with macrophages
Summary of the method: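 Human venular endothelial cells cocultured with macrophages, dosed 24 h; IL-10 measured by ELISA, activity relative to DMSO. Cytotoxicity assessed in parallel cultures by sulforhodamine B total-protein staining.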

[12] = read-out: Thrombomodulin, THBD (gene 7056); experiment: BSK_LPS_Thrombomodulin: BioMAP Diversity Plus: LPS Assay for Thrombomodulin Biomarker Activity (AID 2284296); conditions: primary human HUVEC with PBMC
Summary of the method: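 Human umbilical vein endothelial cells co-cultured with PBMC and stimulated with LPS; cell-surface thrombomodulin measured by ELISA 24 hours after compound. Gain or loss versus DMSO; cytotoxicity checked by SRB staining in parallel cultures.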

[13] = read-out: E-selectin (Homo sapiens) (UniProt P16581); experiment: BSK_IMphg_ESelectin: BioMAP Diversity Plus: IMphg Assay for Eselectin Biomarker Activity (AID 2284291); conditions: primary human endothelial cells with macrophages
Summary of the method: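 Human venular endothelial cell–macrophage co-culture, E-selectin measured by ELISA 24 h after chemical dosing. Signal fitted in the positive direction against DMSO as negative control and baseline.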

[14] = BSK_IMphg_SRB.Mphg: Macrophage Viability Assessment in the BioMAP Diversity Plus: IMphg Assay (AID 2284295); conditions: primary human endothelial cells with macrophages
Summary of the method: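 Venular endothelial cells co-cultured with macrophages, read 24 h after dosing. Total protein measured by 0.1% SRB staining after 10% TCA fixation, absorbance at 560 nm. Fitted in positive direction against DMSO baseline.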

[15] = IUF_NPC2c_oligodendrocyte_migration_120hr: Leibniz Research Institute for Environmental Medicine (IUF) 120-hour Neural Progenitor Cell Migration Assay for Oligodendrocyte Migration (NPC2c) (AID 2284297);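 also: O4-positive oligodendrocyte migration distance divided by radial glia migration distance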
Summary of the method: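 Human fetal neural progenitor spheres (0.3 mm) are plated on poly-D-lysine/laminin in N2 differentiation medium and exposed for 120 h, with half-medium renewal at day 3. Oligodendrocyte (O4+) migration distance comes from ICC imaging, normalised to radial glia migration.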

[16] = IUF_NPC2a_radial_glia_migration_120hr: Leibniz Research Institute for Environmental Medicine (IUF) 120-hour Neural Progenitor Cell Migration Assay for Radial Glia Migration (NPC2a) (AID 2284298)
Summary of the method: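 Human fetal-cortex neural progenitor spheres (0.3 mm) plated on poly-D-lysine/laminin in N2 differentiation medium, exposed 120 h at 37C with half-medium renewal at day 3. Radial glia migration distance (um) measured from Hoechst-stained nuclei images; DMSO baseline.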

[17] = IUF_NPC2a_radial_glia_migration_72hr: Leibniz Research Institute for Environmental Medicine (IUF) 72-hour Neural Progenitor Cell Migration Assay for Radial Glia Migration (NPC2a) (AID 2284299)
Summary of the method: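 Migration out of plated human neural progenitor spheres is scored at 72 h as the distance in um from the sphere core edge to the edge of the migration area. Values are the mean of four manual measurements per well, normalised to DMSO.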

[18] = IUF_NPC2b_neuronal_migration_120hr: Leibniz Research Institute for Environmental Medicine (IUF) 120-hour Neural Progenitor Cell Migration Assay for Neuron Migration (NPC2b) (AID 2284300)
Summary of the method: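 0.3 mm hNPC spheres on poly-D-lysine/laminin in N2 differentiation medium exposed 120 h, half-medium refresh day 3; 7 concentrations, DMSO max 0.1%. Neuron (TUBB3) distance from sphere core by ICC imaging, normalised to radial glia migration.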

Measured: AC50

E-selectin (Homo sapiens), sequence (P16581 whole entry, looked up): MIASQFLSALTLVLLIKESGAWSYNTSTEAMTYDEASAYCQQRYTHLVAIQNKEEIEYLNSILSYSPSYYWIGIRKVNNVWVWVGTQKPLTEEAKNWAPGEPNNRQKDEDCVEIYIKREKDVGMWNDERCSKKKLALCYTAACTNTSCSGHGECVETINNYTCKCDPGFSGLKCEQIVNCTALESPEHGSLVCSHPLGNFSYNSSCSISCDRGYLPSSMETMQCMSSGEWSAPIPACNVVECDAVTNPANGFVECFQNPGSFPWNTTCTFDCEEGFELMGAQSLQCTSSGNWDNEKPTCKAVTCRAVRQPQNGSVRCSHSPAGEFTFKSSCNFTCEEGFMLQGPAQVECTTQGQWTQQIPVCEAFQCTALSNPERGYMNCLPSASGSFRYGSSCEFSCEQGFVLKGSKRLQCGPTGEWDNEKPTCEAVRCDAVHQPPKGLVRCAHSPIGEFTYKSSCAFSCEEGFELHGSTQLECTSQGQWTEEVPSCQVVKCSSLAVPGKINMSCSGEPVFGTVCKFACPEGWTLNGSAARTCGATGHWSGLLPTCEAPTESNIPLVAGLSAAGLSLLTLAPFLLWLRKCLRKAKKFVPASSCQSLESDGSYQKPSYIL

O=P(O)(O)OCCC(F)(F)C(F)(F)C(F)(F)C(F)(F)C(F)(F)C(F)(F)F
not listed: [13] | [14] | [15] | [16] | [17] | [18]
inactive: all other assays above

O=C(O)C(F)(OC(F)(F)C(F)(OC(F)(F)C(F)(OC(F)(F)C(F)(F)C(F)(F)F)C(F)(F)F)C(F)(F)F)C(F)(F)F (configuration not stated)
not listed: [14] | [15] | [16] | [17] | [18]
inactive: all other assays above

OCC(F)(F)C(F)(F)C(F)(F)C(F)F
not listed: [13] | [15] | [16] | [17] | [18]
inactive: all other assays above

CCCCCCCCC(F)(F)C(F)(F)C(F)(F)C(F)(F)C(F)(F)C(F)(F)F
not listed: [13] | [14] | [15] | [16] | [17] | [18]
inactive: all other assays above

O=C(CC(=O)C(F)(F)C(F)(F)F)C(F)(F)F
not listed: [13] | [15] | [16] | [17] | [18]
inactive: all other assays above

FC(F)(F)C(F)(F)C(F)(F)C(F)(F)C(F)(F)C(F)(F)C(F)(F)Br
not listed: [13] | [15] | [16] | [17] | [18]
inactive: all other assays above

FC(F)(F)C(F)(F)C(F)(F)CI
active: [12] 1340 nM
inactive: [1] | KRT18 (gene 3875) | [2] | [3] | [4] | [5] | [6] | CD40, CD40 (gene 958) | [7] | [8] | [9] | [10] | [11] | [14] | [12]

OC[C@@H](O)[C@@H](O)[C@H](O)[C@@H](O)CO
inactive: [15] | [16] | [17] | [18]

FC(F)(F)C(F)(F)C(F)(F)C(F)(F)C(F)(F)C(F)(F)CC1CO1 (configuration not stated)
not listed: [13] | [14] | [15] | [16] | [17] | [18]
inactive: all other assays above
